PubChem BioAssay (EPA / NIEHS)
Some compounds were tested as several samples or in several runs, with calls that do not always agree. Calls of active or inactive are those of the source. Rule for the calls: active = hit-call score of the fitted dose curve at least 0.9, where 1 is the maximum; inactive = score below 0.9.

Each compound was assayed against Myc proto-oncogene protein (Homo sapiens) (UniProt P01106) (assay: ATG_Myc_CIS: Attagene CIS-FACTORIAL HepG2 Assay for human Myelocytomatosis (Myc) Proto-Oncogene Transcription Factor (AID 2282990)). Conditions: HepG2, Attagene cis-reporter transcription factor activity; actives raise or lower the signal.
Method: ATG_CIS is a cell-based, multiplexed-readout assay that uses HepG2, a human liver cell line, with measurements taken at 24 hours after chemical dosing in a 24-well plate.ATG_Myc_CIS is one of 52 assay component(s) measured or calculated from the ATG_CIS assay. It is designed to make measurements of mRNA induction, a form of inducible reporter, as detected with fluorescence intensity signals by Reverse transcription polymerase chain reaction (RT-PCR) and Capillary electrophoresis technology.Data from the assay component ATG_Myc_CIS was analyzed into 1 assay endpoint. This assay endpoint, ATG_Myc_CIS, was analyzed with bidirectional fitting relative to DMSO as the negative control and baseline of activity. Using a type of inducible reporter, measures of mRNA for gain or loss-of-signal activity can be used to understand the reporter gene at the transcription factor-level as they relate to the gene MYC. Furthermore, this assay endpoint can be referred to as a primary readout, because this assay has produced multiple assay endpoints where this one serves a reporter gene function. To generalize the intended target to other relatable targets, this assay endpoint is annotated to the dna binding intended target family, where the subfamily is basic helix-loop-helix leucine zipper.
Human liver HepG2 cells are transiently transfected with multiple reporter transcription units (MRTUs) in 6-well plates using FuGene 6 reagent (Roche; 3 ml FuGene/1 mg DNA). The MRTU constructs are regulated by a cis-regulating element (promoter). […] A major difference between the CIS and TRANS system is that in CIS activities of endogenous TFs are measured, whereas the TRANS assay evaluates changes in activities of exogenous, chimeric NR-Gal4 proteins. […] At the end of 24 hour incubation, total RNA was isolated using TriZol reagent (Invitrogen). The isolated RNA is then reverse-transcribed using oligo(dT) primer and Mo-MLV reverse transcriptase (Invitrogen) with DNAse I (Ambion) treatment for 30 min. The one-tenth of the produced cDNA was amplified by PCR using Taq DNA polymerase (Invitrogen) and two reporter sequence-specific primers. The PCR products were fluorescently labeled by primer extension with 6-arboxyfluorescein (6-FAM) 5'-labeled reporter sequence-specific primer (2 min at 95 C, 20 s at 68 C and 10 min at 72 C) and these products were digested with 5U of HpaI (New England Biolabs) for 2h at 37 C. The fragments were purified using Qiaquick PCR columns (Qiagen), analyzed on an ABI 3130xL genetic analyzer (Applied Biosystems) with peak positions identified by using a set of X-rhodamine (ROX)-labeled MapMarker1000 molecular weight standards (BioVentures). The raw capillary electrophoresis data was processed using Attagraph software (Attagene).

Chain of Myc proto-oncogene protein (Homo sapiens) (P01106 whole entry, looked up): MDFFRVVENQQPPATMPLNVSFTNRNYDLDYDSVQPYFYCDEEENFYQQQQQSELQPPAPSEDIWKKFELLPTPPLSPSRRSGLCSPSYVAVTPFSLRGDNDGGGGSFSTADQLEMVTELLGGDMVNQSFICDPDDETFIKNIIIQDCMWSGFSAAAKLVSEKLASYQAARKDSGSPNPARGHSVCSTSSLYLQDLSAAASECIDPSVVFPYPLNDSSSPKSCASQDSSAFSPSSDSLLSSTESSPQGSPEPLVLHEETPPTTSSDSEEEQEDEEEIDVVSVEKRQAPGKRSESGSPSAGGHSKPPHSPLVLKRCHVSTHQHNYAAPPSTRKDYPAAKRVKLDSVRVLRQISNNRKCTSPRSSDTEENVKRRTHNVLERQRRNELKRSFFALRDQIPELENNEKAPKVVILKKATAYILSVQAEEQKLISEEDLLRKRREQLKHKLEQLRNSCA

Row | SMILES | outcome | AC50
1 | O=C1c2c(O)cccc2Cc2cccc(O)c21 | inactive | 
2 | CC(C)COC(=O)CCCCC(=O)OCC(C)C | inactive | 
3 | CC(=O)OC1CC(C)OC(C)O1 (stereo not given) | inactive | 
4 | CC(=O)CC(c1ccccc1)c1c(O)c2ccccc2oc1=O (stereo not given) | inactive | 
5 | Oc1ccccc1O | inactive | 
6 | CC(C)NCC(O)c1ccc(O)c(O)c1 (stereo not given) | inactive | 
7 | O=C(O)c1[nH]n(-c2ccc(S(=O)(=O)O)cc2)c(=O)c1N=Nc1ccc(S(=O)(=O)O)cc1 | inactive | 
8 | CC(C)c1cccc(C(C)C)c1 | inactive | 
9 | CC(C)(O)c1ccc(CNC(=O)c2cccnc2Oc2ccc(F)cc2)cc1 | inactive | 
10 | COC(=O)[C@H]1[C@H]2C[C@@H]3c4[nH]c5cc(OC)ccc5c4CCN3C[C@H]2C[C@@H](OC(=O)c2cc(OC)c(OC)c(OC)c2)[C@@H]1OC | inactive | 
11 | CCCCC(CC)CO (stereo not given) | inactive | 
12 | Cc1cc(Cc2ccc(N)c(C)c2)ccc1N | inactive | 
13 | Nc1nc(=S)c2[nH]cnc2[nH]1 | inactive | 
14 | CCCCCCC(C=O)=Cc1ccccc1 | inactive | 
15 | CC(C)c1cccc(C(C)C)c1NC(=O)NS(=O)(=O)c1cc(C(C)(C)O)co1 | inactive | 
16 | CS(=O)(=O)c1ccc([C@@H](C[C@H]2CCC(=O)C2)C(=O)Nc2cnccn2)cc1Cl | inactive | 
17 | CN(C)CCCN1c2ccccc2Sc2ccc(Cl)cc21 | inactive | 
18 | NC1CCCCC1 | inactive | 
19 | CC(=O)O[C@]1(C(C)=O)CC[C@H]2[C@@H]3C=C(Cl)C4=CC(=O)[C@@H]5C[C@@H]5[C@]4(C)[C@H]3CC[C@@]21C | inactive | 164 µM (active)
20 | CC(=O)S[C@H](C(=O)N[C@H]1Cc2ccccc2[C@H]2CCC[C@@H](C(=O)O)N2C1=O)C(C)C | inactive | 

Row | SMILES | outcome | AC50
21 | Cc1cc(SC2=C(O)C[C@@](CCc3ccc(N)cc3)(C(C)C)OC2=O)c(C(C)(C)C)cc1CO | inactive | 
22 | CCCC(=O)O | inactive | 
23 | O=C(N[C@@H](c1ccccc1)[C@@H]1CCCCN1)c1cccc(C(F)(F)F)c1Cl |  | 54 µM (active)
24 | COc1ccc(C(=O)Nc2nc3ccccc3c(NCc3ccccc3)c2C#N)cc1 | inactive | 
25 | CC(N)=O | inactive | 
26 | CC(COCC(C)OC(=O)c1ccccc1)OC(=O)c1ccccc1 (stereo not given) | inactive | 
27 | CCc1nc(N)nc(N)c1-c1ccc(Cl)cc1 |  | 166 µM (active)
28 | O=C1O[C@H]([C@H](O)CO)C(O)=C1O | inactive | 
29 | CC(=O)OCC(COC(C)=O)OC(C)=O | inactive | 
30 | Cc1ccc(-c2cc(C(F)(F)F)nn2-c2ccc(S(N)(=O)=O)cc2)cc1 | inactive | 
31 | Cc1cn([C@H]2C=C[C@@H](CO)O2)c(=O)[nH]c1=O | inactive | 
32 | CC(C)OC(=O)C(C)(C)Oc1ccc(C(=O)c2ccc(Cl)cc2)cc1 | inactive | 
33 | CCCCCCCCCC[N+](C)(C)[O-] | inactive | 
34 | Nc1nc(Cl)nc2c1ncn2[C@H]1C[C@H](O)[C@@H](CO)O1 | inactive | 
35 | C/C=C/c1ccc(OC)cc1 | inactive | 
36 | O=C1OC(c2ccc(O)cc2)(c2ccc(O)cc2)c2ccccc21 |  | 180 µM (active)
37 | CCCCC(CC)COC(=O)CCCCCCCC(=O)OCC(CC)CCCC (stereo not given) | inactive | 
38 | COc1ccc(OC(F)(F)F)cc1CN[C@H]1CCCN[C@H]1c1ccccc1 | inactive | 
39 | Cn1cnc2c1c(=O)[nH]c(=O)n2C | inactive | 
